IL-1B inflam inh = inflammasome signaling inhibition, IL-1 beta readout; THP-1 LPS/ATP IL-1B secretion, AlphaLISA, 16 h; active compounds read low; activity change, % at 57.5 µM; AID 743279; actives 4.7% (n = 360,000); in the data active means activity change below about -50%; inconclusive means mostly about -30% to -49%
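Secreted IL-1B measured by AlphaLISA bead assay after 16 h compound exposure of THP-1 cells; compounds (final up to 57.5 uM) added 1 h before LPS (250 ng/mL) and ATP (1.25 mM) stimulation; lower signal means less secretion.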
DT40 TDP1 CPT = DT40-hTDP1 cell growth loss with CPT | actives 12% (n = 420,000) | chicken DT40 Tdp1-/-;hTDP1 cells + 20 nM CPT, ATP luminescence, 48 h | Potency, µM (doses to about 46.2 µM), for the others: at the highest dose activity change, negative = growth inhibition, actives largely listed as inhibitors | AID 686979; further: potency means the concentration at half of the fitted maximal effect; nearly all actives have a fitted effect of over 55% in size
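Chicken DT40 Tdp1-/- cells stably complemented with human TDP1 were seeded at 400 cells/well in medium containing 20 nM camptothecin, exposed to pin-transferred compounds, and grown at 37 °C for at least 48 hr. Viability was read as ATP luminescence.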
HT1080 IDH1KD tx = HT-1080 IDH1 knockdown cell toxicity (counter line). HT-1080 IDH1 knockdown viability, ATP luminescence, 48 h. actives 2% (n = 360,000). Potency, µM (highest dose often 46.1 µM), inactives show at the top dose activity, negative = toxicity, most hits filed as cytotoxic;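 further: potency means the concentration at half of the fitted maximal effect; 0% = DMSO wells and -100% = cell-free medium wells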
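Assay cells: HT-1080 with IDH1 knockdown, 750 per well, RPMI/5% FBS. Exposure: 48 h at 37 °C following 2 h pre-incubation. Read: CellTiter-Glo luminescence; fitted concentration-response, curve class assigned.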
12-LOX inh = inhibitors of human 12S-lipoxygenase ALOX12; actives 1.1% (n = 580,000); Potency, µM (series often up to 108 µM), for inactives: at the highest dose activity change, negative = inhibition, hits mostly inhibitors; purified 12hLO, xylenol orange hydroperoxide absorbance; AID 1671190; further: potency means the concentration at half of the fitted maximal effect
Target sequence (P18054 whole entry, looked up): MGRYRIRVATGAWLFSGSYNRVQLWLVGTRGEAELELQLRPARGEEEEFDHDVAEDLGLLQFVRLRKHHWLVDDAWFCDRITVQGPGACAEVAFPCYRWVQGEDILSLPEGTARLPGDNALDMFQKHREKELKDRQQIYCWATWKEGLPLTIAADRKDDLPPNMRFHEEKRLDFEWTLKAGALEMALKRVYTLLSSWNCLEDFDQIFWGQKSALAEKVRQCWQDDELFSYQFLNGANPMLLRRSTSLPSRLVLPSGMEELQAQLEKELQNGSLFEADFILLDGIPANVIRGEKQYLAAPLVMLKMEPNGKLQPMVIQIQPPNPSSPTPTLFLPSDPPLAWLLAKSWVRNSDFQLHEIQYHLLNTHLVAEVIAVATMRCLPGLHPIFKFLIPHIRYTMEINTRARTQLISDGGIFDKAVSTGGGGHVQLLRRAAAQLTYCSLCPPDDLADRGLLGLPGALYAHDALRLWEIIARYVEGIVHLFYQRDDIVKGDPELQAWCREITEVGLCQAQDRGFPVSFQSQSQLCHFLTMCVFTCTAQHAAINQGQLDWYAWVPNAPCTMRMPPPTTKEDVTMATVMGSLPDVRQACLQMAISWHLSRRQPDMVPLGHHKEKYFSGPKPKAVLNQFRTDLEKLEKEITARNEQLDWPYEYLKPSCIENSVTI
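Purified human 12hLO at 150 nM in 25 mM Hepes, 0.01% Triton X-100, pH 7.0, preincubated 15 min at room temperature with compound. Reaction started with 40 uM arachidonic acid, 30 min at room temperature. Hydroperoxide measured by Fe-xylenol orange, 573/405 nm absorbance ratio.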
DT40 TDP1 no CPT = qHTS for Inhibitors of human tyrosyl-DNA phosphodiesterase 1 (TDP1): qHTS in cells in absence of CPT | DT40 Tdp1-/- hTDP1 cells, no CPT, ATP luminescence, 48 h | Potency, µM (doses to about 46.2 µM), without a hit: top-dose activity change, negative = growth inhibition, usual class: inhibitors | actives 15% (n = 420,000); further: potency means the concentration at half of the fitted maximal effect; nearly all actives have a fitted effect of over 55% in size
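Chicken DT40 Tdp1-/- cells stably complemented with human TDP1 were seeded at 400 cells/well with DMSO in place of 20 nM camptothecin. After compound pinning, cells grew at least 48 hr at 37 °C; viability read by CellTiter-Glo luminescence.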
HT1080NT lethal = kills 2HG-producing HT-1080-NT fibrosarcoma cells. HT-1080-NT fibrosarcoma viability, CellTiter-Glo ATP luminescence, 48 h. Potency, µM (doses to about 46.1 µM), for inactives: top-dose activity, negative = less viability, most hits filed as cytotoxic. actives 1.6% (n = 360,000);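 further: NT is the 2HG producing partner of a matched IDH1 knockdown line; potency means the concentration at half of the fitted maximal effect; 0% = DMSO-treated cells and -100% = media-only wells without cells; nearly all actives have a fitted effect of over 55% in size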
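Fibrosarcoma NT cells, 750 per well in 5% FBS RPMI, were exposed to compound for 48 hours. Viability: CellTiter-Glo luminescence.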
* = called active by the depositor; ? = inconclusive; / = no result given; [ ] = remark or other dose. The full list was thinned out, with hits kept by preference. Unless noted, the call rests on the fitted dose curve; in most records, active means well fitted curve in the direction sought with a large enough effect; inconclusive means small, poorly fitted or top-dose-only effect, or another doubt; inactive means no such curve, though single readings can be large; an effect the other way counts as inactive or inconclusive. Unless noted, on the % scale 0 is the no-effect control and ±100 the full control effect.

SMILES	IL-1B inflam inh	DT40 TDP1 CPT	HT1080 IDH1KD tx	12-LOX inh	DT40 TDP1 no CPT	HT1080NT lethal
O=C(NN=C1CCCC1)c1[nH]c2ccc(Cl)cc2c1-c1ccccc1	/	?	12µM*	-18%	?	?
C/C=C/c1ccc(OCc2ccc(C#N)cc2)c(OC)c1	/	/	/	-20%	/	/
COc1ccc(-c2csc3ncn(-c4ccccc4OC)c(=O)c23)cc1OC	-13	?	?	6%	23µM*	-26%
O=C(NCc1ccccc1)C1C(c2ccc3c(c2)OCO3)=Nc2ccccc2N1C(=O)c1ccco1 (stereo unspecified)	-15	?	8.2µM*	-46%	?	13µM*
COc1ccc(Cl)cc1NC(=O)CN(C)C(=O)c1cc(-c2ccncc2)nc2ccccc12	-25	23µM*	-27%	-5%	15µM*	-12%
CCn1c(SCC(=O)Nc2ccccc2)nc2c1c(=O)n(C)c(=O)n2C	24	-17%	0%	-8%	-17%	-7%
Cc1nnc(NC(=O)c2cc(=O)c3ccc(C)c(C)c3o2)s1	/	/	/	-12%	/	/
CCOC(=O)C1=C(c2ccccc2)N=c2sc(=Cc3cc(OC)c(OC)c(OC)c3)c(=O)n2C1c1cccs1 (stereo unspecified)	?	8.2µM*	-2%	-15%	13µM*	-11%
Cc1ccccc1NC(=S)/C(=C(\[O-])c1ccc(C)c([N+](=O)[O-])c1)[n+]1ccccc1	-1	?	12%	-21%	?	?
CC(=O)Nc1ccc(NC(=O)c2cccc3c2-c2ccccc2C3=O)cc1	6	21µM*	-4%	-17%	18µM*	-1%
COc1ccc2c(c1)CC/C(=C/c1ccncc1)C2=O	-105*	16µM*	-10%	/	16µM*	0%
Cn1c(NN)nc2sc3c(c2c1=O)CC(C)(C)OC3	46	?	13µM*	4%	?	?
Cn1c(NCCCN2CCOCC2)nc2c1c(=O)n(Cc1ccc(Cl)cc1Cl)c(=O)n2C	11	23µM*	-30%	0%	?	-14%
CN1C[C@H](NC(=O)NC2(c3ccccc3)CCOCC2)CCC[C@@H](C(=O)NCc2cc(F)cc(F)c2)CC1=O	/	/	/	22µM*	/	/
C[C@H](CO)N1C[C@H](C)[C@@H](CN(C)C(=O)Nc2ccccc2)Oc2c(NC(=O)Nc3ccc(C(F)(F)F)cc3)cccc2C1=O	-9	13µM*	?	?	?	?
Cn1c(=O)[nH]c(=O)c2c1nc(N1CCCCC1)n2CCSc1nc2ccccc2o1	2	-13%	10%	-5%	-15%	-2%
COc1ccc(CCNC(=O)c2cc3c(-c4ccc(OC)c(OC)c4)nn(C)c3s2)cc1OC	/	2.6µM*	/	-14%	2.9µM*	/
COc1ccc(N2CCN(C(=O)c3cccc(NS(=O)(=O)c4cccc(F)c4)c3)CC2)cc1	46	-7%	-5%	5%	-15%	2%
O=C(COc1ccc2ccc(=O)oc2c1)NCCc1ccc(OC(F)F)cc1	/	/	/	-1%	/	/
COC(=O)c1cc(NC(=O)C(CC(C)C)NC(=O)c2ccccc2C)cc(C(=O)OC)c1 (stereo unspecified)	/	/	/	-7%	/	/
COc1ccc(OC)c(NC(=O)CSc2c3c(nc4ccccc24)CCCC3)c1	/	?	/	?	7.3µM*	/
CCN(CC1CCCN(CCc2cccc(F)c2)C1)C(=O)c1cc2ccccc2o1 (stereo unspecified)	-88*	26µM*	?	-28%	18µM*	?
Cc1ccc(-c2nc3ccc(Cl)cn3c2Nc2ccc3c(c2)OCCO3)s1	/	18µM*	/	-16%	?	/
Cc1ccc(-n2cc(C(=O)c3cc(Cl)ccc3O)cc(C#N)c2=O)cc1	18	21µM*	-1%	?	23µM*	-11%
C=C(C)COc1ccc2c(=O)c(Oc3ccc(C(=O)OCCC)cc3)c(C)oc2c1	/	/	/	-10%	/	/
SMILES	IL-1B inflam inh	DT40 TDP1 CPT	HT1080 IDH1KD tx	12-LOX inh	DT40 TDP1 no CPT	HT1080NT lethal
O=S(=O)(c1ccccc1)N1CCN(c2ncnc3sc(-c4ccccc4)cc23)CC1	-21	21µM*	-4%	1%	12µM*	-8%
COc1cccc(-c2[nH]cnc2-c2ccccc2)c1OCCCn1ccnc1	/	/	/	21%	/	/
COc1cc(C(=O)NC2=Nc3ccccc3N=C(C)C2c2ccccc2)cc(OC)c1OC (stereo unspecified)	/	/	/	-6%	/	/
CC(=O)Oc1ccc(Cn2c(C)c(C(=O)NCc3cccc(C(F)(F)F)c3)sc2=O)cc1	-27	?	?	9%	?	?
CC(=O)c1ccc(NC(=O)Nc2sc3nc4n(c(=O)c3c2C)CCC(C)CC4)cc1 (stereo unspecified)	/	5.8µM*	/	-46%	8.2µM*	/
COc1ccc(CNC(=O)c2sc(=O)n(Cc3ccc(S(=O)(=O)N(C)C)cc3)c2C)cc1	-12	?	?	1%	?	-22%
Cc1ccc(C(=O)Nc2ccc(N3CCN(C(=O)c4ccco4)CC3)cc2)c(Cl)c1	?	?	-25%	-9%	13µM*	-18%
CCCN(C(=O)CCc1nc(-c2ccc(OC)cc2)no1)c1ccccc1F	/	?	/	-5%	16µM*	/
CC1CCCCN1CCNC(=O)c1ccc2c(=O)n(CCc3ccccc3)c(=O)[nH]c2c1 (stereo unspecified)	1	?	0%	-17%	?	-18%
Cc1ccc2cc(CNC(C)(C)C)c(=O)[nH]c2c1	9	-3%	1%	117%	-10%	0%
CCc1cccc(NC(=O)C2CCCN2S(=O)(=O)c2ccc3nc(-c4ccccc4)[nH]c3c2)c1 (stereo unspecified)	/	7.3µM*	/	-6%	8.2µM*	/
CCOc1ccccc1N1CCN(CC(=O)Nc2ccccc2C(=O)NC2CC2)CC1	12	21µM*	3%	?	16µM*	5%
CCc1cc(-c2n[nH]c(C)c2-c2nc3ccccc3n2C)c(O)c(CN2CCN(C)CC2)c1O	-12	-18%	?	27%	-10%	?
Fc1ccc(OCc2cc(-c3ccccc3)on2)cc1	/	/	/	1%	/	/
COc1ccc(N2CCN(C(=O)CSc3nc4[nH]ncc4c(=O)n3-c3ccc(Br)cc3)CC2)cc1	-24	?	-26%	-4%	?	-27%
COc1cc(NS(=O)(=O)c2ccc3c(c2)CCN3S(C)(=O)=O)cc(OC)c1	/	18µM*	/	-23%	5.2µM*	/
CN(Cc1ccccc1)S(=O)(=O)c1ccc2c(c1)OCCCO2	/	/	/	2%	/	/
C[C@H]1[C@@H](NC(=O)Nc2ccc(F)cc2)CC[C@@]23CCCN2C(=O)CCC[C@@H]13	/	/	/	-7%	/	/
Cc1ccc(NC(=O)COC(=O)CCn2c(C)csc2=O)c([N+](=O)[O-])c1	-11	7%	17%	10%	-1%	11%
CCOc1ccc(/C=N/NC(=O)c2ccc(CSc3nc4ccccc4[nH]3)cc2)cc1	21	23µM*	?	6%	23µM*	?
c1csc(C2=Nn3c(nnc3-c3ccncc3)SC2)c1	-75*	15µM*	-15%	?	15µM*	0%

Screening results deposited in PubChem by National Center for Advancing Translational Sciences (NCATS).
